High-throughput results (PubChem)
OTUD3 block – inhibitors of human OTUD3 deubiquitinase; OTU domain-containing protein 3 (Homo sapiens), Q5T2D3; purified OTUD3, Ub-rhodamine fluorescence, 2 h; inhibition, % at 25 µM; 47,000 compounds, 0.7% hits
USP28 block – inhibitors of human USP28 deubiquitinase; Ubiquitin carboxyl-terminal hydrolase 28 (Homo sapiens), Q96RU2; purified USP28, Ub-rhodamine cleavage fluorescence, 30 min; inhibition, % at 25 µM; 47,000 compounds, 3% hits; AID 1645857, 2021
Target sequence (Q96RU2 whole entry, looked up): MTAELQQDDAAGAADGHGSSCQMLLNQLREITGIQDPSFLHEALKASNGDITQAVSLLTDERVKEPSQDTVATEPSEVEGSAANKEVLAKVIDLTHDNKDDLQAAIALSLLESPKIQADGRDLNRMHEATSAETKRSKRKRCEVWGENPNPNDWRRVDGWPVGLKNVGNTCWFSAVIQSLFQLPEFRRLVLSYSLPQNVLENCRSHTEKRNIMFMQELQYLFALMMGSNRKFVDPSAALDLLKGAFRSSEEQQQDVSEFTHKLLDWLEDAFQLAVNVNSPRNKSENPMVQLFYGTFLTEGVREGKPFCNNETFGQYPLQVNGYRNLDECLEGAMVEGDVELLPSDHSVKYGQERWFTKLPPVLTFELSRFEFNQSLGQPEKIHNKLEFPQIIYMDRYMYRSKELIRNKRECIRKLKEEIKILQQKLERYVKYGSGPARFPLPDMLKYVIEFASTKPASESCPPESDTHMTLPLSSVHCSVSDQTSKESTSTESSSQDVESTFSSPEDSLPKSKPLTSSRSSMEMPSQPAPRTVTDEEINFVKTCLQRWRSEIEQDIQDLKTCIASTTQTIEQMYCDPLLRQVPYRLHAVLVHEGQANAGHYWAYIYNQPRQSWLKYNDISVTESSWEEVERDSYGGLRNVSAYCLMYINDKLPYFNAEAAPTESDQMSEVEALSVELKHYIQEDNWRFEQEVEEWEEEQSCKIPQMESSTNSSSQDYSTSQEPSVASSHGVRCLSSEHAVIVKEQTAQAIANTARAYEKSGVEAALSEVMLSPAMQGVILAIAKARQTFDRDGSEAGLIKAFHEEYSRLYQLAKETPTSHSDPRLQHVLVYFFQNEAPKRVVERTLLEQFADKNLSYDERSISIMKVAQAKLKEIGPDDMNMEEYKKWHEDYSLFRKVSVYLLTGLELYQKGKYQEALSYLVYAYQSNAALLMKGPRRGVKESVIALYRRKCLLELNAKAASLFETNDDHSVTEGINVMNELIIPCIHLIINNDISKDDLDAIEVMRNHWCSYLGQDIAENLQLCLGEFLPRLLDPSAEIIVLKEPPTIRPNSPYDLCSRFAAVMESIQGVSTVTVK
Each line names hits and unclear results; the compound was inactive in the other large screens. This is a sample that favours compounds with a hit; in the whole collection about 3.3% have one here. Cut-off read from the data, not from the text of the source: active = inhibition above about 30%; inactive = the rest.

O=C(Cn1cccn1)N1CCCCC1c1nnc(-c2nccc3ccccc23)o1 (configuration not stated)	none
COc1cccc(CNS(=O)(=O)c2ccc3[nH]c(=O)[nH]c3c2)c1	none
O=C(c1nc(-c2cn(-c3cccc(F)c3)nn2)no1)N1CCOCC1	none
CN(C)C(=O)c1nc2c(s1)CCN(Cc1ccccc1)CC2	none
CCOC(=O)Cc1nc2ccccc2n(CC2CC2)c1=O	none
Clc1ccc(Cn2c(NCc3ccccc3Cl)nc3ccccc32)cc1	none
COC1C(O)=C2C(=O)O/C(C)=C/C=C/C=C/C=C/CC(c3ccccc3)NC(=O)/C=C/C=C/C=C\C=C\C2(C)C1O (configuration not stated)	OTUD3 block 33.3, USP28 block 31.2
CCOc1ccc(N2CC(C)Cn3c2nc2c3c(=O)n(CCN3CCCCC3)c(=O)n2C)cc1 (configuration not stated)	none
O=C(c1cc(Cl)cc(Cl)c1)N1CC(c2nc(-c3cccnc3)no2)C1	none
O=C(C[C@@H]1CCN2C[C@@H]1CCCOc1ccccc1CN(C(=O)c1cccnc1)CC2=O)N1CCOCC1	USP28 block 86
O=C(CSc1c[nH]c2ccccc12)Nc1ccc2c(c1)OCO2	none
O=C(/C=C\c1ccc2c(c1)OCO2)Nc1c2c(nn1-c1ccc(Cl)cc1)CS(=O)(=O)C2	OTUD3 block 39, USP28 block 36
CSc1nc(Cc2ccc(Cl)cc2)nc2ccccc12	USP28 block 55.5
Cc1cccc(C(=O)Nc2cccc(SC(C(=O)Nc3ccc(Cl)c(C(=O)O)c3)c3ccccc3)c2)c1 (configuration not stated)	USP28 block 44
O=C(Nc1cccc(-c2noc(C3CC3)n2)c1)C1CC(=O)N(c2ccccc2)C1 (configuration not stated)	none
c1ccc(-c2cc(-c3csc(-c4ccc5c(c4)OCCO5)n3)on2)cc1	OTUD3 block 40
COc1ccc(Cc2nc(-c3ccc4nncn4c3)no2)c(Cl)c1	USP28 block 41.4
O=S1(=O)c2ccccc2C(O)(Cc2ccccc2)CN1CCO (configuration not stated)	none
CCOc1ccc(Cc2nc(-c3ccc4nnc(C)n4c3)no2)cc1	none
CCN(CC)c1ccc(NC(=O)C2=CCN(S(=O)(=O)c3ccc(F)cc3)CC2)c(C)c1	USP28 block 35
O=C(NCC1CC1)C1CCN(c2cnc(N3CCCCCC3)nc2)CC1	none (no result: USP28 block)
O=C1CN(C(=O)COC(=O)Cc2c(Cl)cccc2Cl)c2ccccc2N1	none
O=[N+]([O-])c1cccc(-c2csc(-c3ccc4c(c3)OCO4)n2)c1	none
O=C(NCc1ccc(Cl)cc1)NCc1nnnn1-c1ccccc1	none
O=C(Cn1cc(C(=O)C(F)(F)F)c2ccccc21)N1CCc2ccccc21	none
COc1ccc(NC(=O)c2ccc(CN(c3ccc(C)c(C)c3)S(C)(=O)=O)cc2)cc1	none
Cc1cc(NS(=O)(=O)c2ccc(NC(=O)COc3ccc(Cl)cc3)cc2)no1	none
Cc1c(C(=O)NCC2CCCCC2)nnn1-c1cccc2c1CCN(C1CCOCC1)C2	none
COCc1cc(=O)n2c(n1)N(Cc1ccccc1C(F)(F)F)CC2	none
O=C(COc1nc2ccccc2nc1N1CCOCC1)N1CCc2ccccc21	none
O=C(Cn1cnc2cc([N+](=O)[O-])ccc2c1=O)Nc1ccc2c(c1)OCCO2	none
CC(C)(Oc1ccc(Cl)cc1)C(=O)NCc1nnnn1-c1ccc(F)cc1	USP28 block 30.7
CC(=O)N[C@@H]1C[C@H](c2ccc(-c3ccccc3)cc2)OC2(CCN(C(C)=O)CC2)C1	none
Cc1nc(-c2cccc(NC(=O)c3ccccc3Cl)c2)no1	USP28 block 52
CCOC(=O)c1nn(-c2ccc(F)cc2)c2c1CCCCC2	USP28 block 36
O=C(Nc1ccc(N2CCN(Cc3ccccc3)CC2)cc1)c1cc2ccccc2o1	none
CC(C)c1nnc2n1CCN(C(=O)c1nccc3ccccc13)C2	none
COc1ccc(CC(=O)N2CCN(c3ccc(Nc4ccccn4)nn3)CC2)cc1	USP28 block 36.8
COc1ccc(C)cc1CCNC(=O)c1cc(C2CC2)nc2c1cnn2C(C)C	none
CC(=O)c1ccccc1NC(=O)COc1ccc(-c2ccc(C#N)cc2)cc1	none
O=C1CC(C(=O)Nc2cccc(Br)c2)c2ccc(F)cc2N1 (configuration not stated)	USP28 block 39
CN(C)CCCN(C(=O)c1ccco1)c1nc2ccc(F)cc2s1	none
O=C(O)c1cc(NC(=O)C(Sc2cccc(NC(=O)c3ccccc3F)c2)c2ccccc2)ccc1O (configuration not stated)	none
CC(=O)C(C)Sc1nc(C)nc2sc(-c3ccccc3)cc12 (configuration not stated)	none
CC(C)NC(=O)N1CC(=O)N2CC[C@@H](CC(=O)N3CCOCC3)[C@@H](CCCOc3ccccc3C1)C2	USP28 block 72
O=C(Nc1nc2c(s1)CCC2)C1CCN(S(=O)(=O)c2ccc3c(c2)CCCC3)CC1	USP28 block 49.7
Cc1ccc2nc(N3CCc4ccccc4C3)c3nncn3c2c1	USP28 block 34
Cc1nn(-c2ccccc2)c2c1N=C1C(Cl)=CC(Cl)=CN1C21C(=O)Nc2ccccc21 (configuration not stated)	USP28 block 50
Cc1ccccc1CNC(=O)Cn1c(=O)n(-c2ccccc2)c2ncccc21	none
CCOC(=O)c1noc2nc(C)nc(NCc3ccc(OC)cc3)c12	none
O=c1c(Cc2ccccc2)coc2ccccc12	USP28 block 49.9
CC(=O)N1CC2(CCN(C(=O)c3ccc(=O)[nH]c3)CC2)Nc2ccccc21	none
CCOc1ncccc1C(=O)OCC(=O)c1ccc(C)c(C)c1	USP28 block 37.5
Fc1cccc(-n2cc(-c3noc(-c4ccccn4)n3)nn2)c1	USP28 block 80.9
O=C(NCCN1CCCC1)C1CCN(c2cnc(N3CCCCC3)nc2)CC1	USP28 block 78
CCc1ccc(C(=O)COC(=O)c2cccnc2Nc2ccccc2F)cc1	none
O=C(CCn1c(=O)c2sccc2n(CC(=O)OCc2ccccc2)c1=O)NCc1ccc2c(c1)OCO2	OTUD3 block 34.9
Nc1c(-c2nc3ccccc3[nH]2)c2nc3ccccc3nc2n1Cc1cccc(Cl)c1	USP28 block 36
COc1ccccc1CNC(=O)CCc1cn(Cc2ccc(Cl)cc2)c2ccccc12	none
COc1ccc(-c2cc(-c3ccc(O)cc3)nc(N)c2C#N)cc1OC	USP28 block 73
Cc1cccc(NC(=O)Cn2c(=O)nc(N(C)c3ccccc3)c3ccccc32)c1	USP28 block 41
O=C(c1ccccn1)N1CCN(c2cc(-c3ccccc3)[nH]n2)CC1	none
COc1cc(-c2cc(-c3ccccc3Br)nc(N)c2C#N)cc(OC)c1OC	none
CCOC(=O)N1CCN(C(=O)Cc2c(C)c3ccc(O)cc3oc2=O)CC1	none (no result: USP28 block)
COC[C@H]1CCCN1C(=O)C[C@@H]1CCN2C[C@@H]1CCCOc1ccc(N3CCOCC3)cc1CNCC2=O	none
CC(OC(=O)c1ccc2ncsc2c1)C(=O)Nc1ccc2c(c1)OCO2 (configuration not stated)	none
COc1ccc(S(=O)(=O)NCc2ccc(C(=O)N3CCN(c4ccccn4)CC3)cc2)cc1	none
CCc1cccc(C)c1NC(=O)Cn1c(=O)nc(N(C)c2ccccc2)c2ccccc21	none
